Several values for one entry are separate records, joined by “and”; a condition that tells them apart may be missing. Equal values may be shown once. The campaign covered roughly 5,500 compounds. About 2,000 (36%) were called active. Not shown: some 18% with an inconclusive outcome. No stated cut-off is given here; in the data, active means normalized growth mostly below about 0.91 (no sharp cut-off); inconclusive means no clear call, values can overlap the other calls; inactive means mostly above about 0.92. This is one part of the list.
Assay: chemical genetic growth profiling, strain panel (AID 1159580);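 further: tested at 20 µM; growth read once vehicle control cultures reached saturation at 30 °C; 1 = growth at the plate median or of vehicle wells; lower values mean less growth of the strain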
Settings: growth OD
[1] = S. cerevisiae deletion strains, locus YAL013W, strain DEP1, hits give low values
[2] = S. cerevisiae deletion strains, locus YBR021W, strain FUR4, hits give low values
[3] = S. cerevisiae deletion strains, locus YBR229C, strain ROT2, hits give low values
[4] = S. cerevisiae deletion strains, locus YCL029C, strain bik1, hits give low values
[5] = S. cerevisiae deletion strains, locus YDL035C, strain GPR1, hits give low values
[6] = S. cerevisiae deletion strains, locus YDL074C, strain BRE1, hits give low values
[7] = S. cerevisiae deletion strains, locus YDL101C, strain DUN1, hits give low values
[8] = S. cerevisiae deletion strains, locus YDL185W, strain tfp1, hits give low values
[9] = S. cerevisiae deletion strains, locus YDL192W, strain arf1, hits give low values
[10] = S. cerevisiae deletion strains, locus YDR101C, strain arx1, hits give low values
[11] = S. cerevisiae deletion strains, locus YDR162C, strain NBP2, hits give low values
[12] = S. cerevisiae deletion strains, locus YDR318W, strain mcm21, hits give low values
[13] = S. cerevisiae deletion strains, locus YDR388W, hits give low values
[14] = S. cerevisiae deletion strains, locus YDR502C, strain sam2, hits give low values
[15] = S. cerevisiae deletion strains, locus YEL061C, strain CIN8, hits give low values
[16] = S. cerevisiae deletion strains, locus YER110C, hits give low values
[17] = S. cerevisiae deletion strains, locus YER155C, strain BEM2, hits give low values
[18] = S. cerevisiae deletion strains, locus YER167W, strain BCK2, hits give low values
[19] = S. cerevisiae deletion strains, locus YGL078C, strain dbp3, hits give low values
[20] = S. cerevisiae deletion strains, locus YGL086W, strain mad1, hits give low values
[21] = S. cerevisiae deletion strains, locus YGL248W, strain PDE1, hits give low values
[22] = S. cerevisiae deletion strains, locus YGR078C, strain PAC10, hits give low values
[23] = S. cerevisiae deletion strains, locus YGR135W, strain pre9, hits give low values
[24] = S. cerevisiae deletion strains, locus YGR229C, strain SMI1, hits give low values
[25] = S. cerevisiae deletion strains, locus YGR252W, strain gcn5, hits give low values
[26] = S. cerevisiae deletion strains, locus YHR030C, strain SLT2, hits give low values
[27] = S. cerevisiae deletion strains, locus YHR079C, strain IRE1 (second series), hits give low values
[28] = S. cerevisiae deletion strains, locus YHR094C, strain hxt1, hits give low values
[29] = S. cerevisiae deletion strains, locus YHR129C, strain ARP1, hits give low values
[30] = S. cerevisiae deletion strains, locus YHR200W, strain rpn10, hits give low values
[31] = S. cerevisiae deletion strains, locus YIL066C, strain RNR3, hits give low values
[32] = S. cerevisiae deletion strains, locus YIL073C, strain SPO22, hits give low values
[33] = S. cerevisiae deletion strains, locus YIL125W, strain kgd1, hits give low values
[34] = S. cerevisiae deletion strains, locus YIR030C, strain dcg1, hits give low values
[35] = S. cerevisiae deletion strains, locus YJL095W, strain BCK1, hits give low values
[36] = S. cerevisiae deletion strains, locus YJL134W, strain LCB3, hits give low values
[37] = S. cerevisiae deletion strains, locus YJL168C, strain set2, hits give low values
[38] = S. cerevisiae deletion strains, locus YJL187C, strain SWE1 (second series), hits give low values
[39] = S. cerevisiae deletion strains, locus YJR043C, strain POL32, hits give low values
[40] = S. cerevisiae deletion strains, locus YKL068W, hits give low values
[41] = S. cerevisiae deletion strains, locus YKL085W, strain MDH1 (second series), hits give low values
[42] = S. cerevisiae deletion strains, locus YKL085W, strain MDH1, hits give low values
[43] = S. cerevisiae deletion strains, locus YKR001C, strain vps1, hits give low values
[44] = S. cerevisiae deletion strains, locus YLR039C, strain RIC1, hits give low values
[45] = S. cerevisiae deletion strains, locus YLR058C, strain SHM2, hits give low values
[46] = S. cerevisiae deletion strains, locus YLR102C, strain apc9, hits give low values
[47] = S. cerevisiae deletion strains, locus YLR262C, strain YPT6, hits give low values
[48] = S. cerevisiae deletion strains, locus YLR268W, strain sec22, hits give low values
[49] = S. cerevisiae deletion strains, locus YLR330W, strain CHS5, hits give low values
[50] = S. cerevisiae deletion strains, locus YLR342W, strain FKS1 (second series), hits give low values
[51] = S. cerevisiae deletion strains, locus YLR371W, strain rom2, hits give low values
[52] = S. cerevisiae deletion strains, locus YLR418C, strain cdc73, hits give low values
[53] = S. cerevisiae deletion strains, locus YML016C, strain PPZ1, hits give low values
[54] = S. cerevisiae deletion strains, locus YML032C, strain rad52, hits give low values
[55] = S. cerevisiae deletion strains, locus YML124C, strain tub3, hits give low values
[56] = S. cerevisiae deletion strains, locus YMR078C, strain ctf18, hits give low values
[57] = S. cerevisiae deletion strains, locus YMR223W, strain ubp8, hits give low values
[58] = S. cerevisiae deletion strains, locus YMR263W, strain SAP30, hits give low values
[59] = S. cerevisiae deletion strains, locus YMR307W, strain GAS1, hits give low values
[60] = S. cerevisiae deletion strains, locus YNL067W, strain RPL9B, hits give low values
[61] = S. cerevisiae deletion strains, locus YNL233W, strain BNI4, hits give low values
[62] = S. cerevisiae deletion strains, locus YNL250W, strain rad50, hits give low values
[63] = S. cerevisiae deletion strains, locus YNL271C, strain bni1, hits give low values
[64] = S. cerevisiae deletion strains, locus YNL298W, strain CLA4, hits give low values
[65] = S. cerevisiae deletion strains, locus YNL307C, strain MCK1, hits give low values
[66] = S. cerevisiae deletion strains, locus YNR052C, strain pop2, hits give low values
[67] = S. cerevisiae deletion strains, locus YOL006C, strain TOP1, hits give low values
[68] = S. cerevisiae deletion strains, locus YOL012C, strain htz1
[69] = S. cerevisiae deletion strains, locus YOL147C, strain pex11, hits give low values
[70] = S. cerevisiae deletion strains, locus YOR061W, strain CKA2, hits give low values
[71] = S. cerevisiae deletion strains, locus YOR069W, strain VPS5, hits give low values
[72] = S. cerevisiae deletion strains, locus YOR136W, strain idh2, hits give low values
[73] = S. cerevisiae deletion strains, locus YOR144C, strain elg1, hits give low values
[74] = S. cerevisiae deletion strains, locus YOR184W, strain ser1, hits give low values
[75] = S. cerevisiae deletion strains, locus YOR316C, strain cot1, hits give low values
[76] = S. cerevisiae deletion strains, locus YPR119W, strain clb2, hits give low values
[77] = S. cerevisiae deletion strains, locus YPR141C, strain kar3, hits give low values
[78] = S. cerevisiae deletion strains, locus YPR163C, strain tif3, hits give low values
[79] = S. cerevisiae deletion strains, locus YPR167C, strain met16, hits give low values
[80] = S. cerevisiae deletion strains, strain wtn01, hits give low values
[81] = S. cerevisiae strains, strain wild type, hits give low values

Measured: normalized growth

COC(=O)c1c(C)cc(OC(=O)c2c(C)cc(O)c(C=O)c2O)c(C)c1O
inactive: [1] 0.93 | [2] 1.05 | [3] 1 | [4] 0.994 | [5] 0.994 | [6] 1.03 | [7] 1.01 | [8] 0.991 | [9] 0.934 | [10] 0.994 | [11] 0.899 | [12] 0.934 | [13] 0.988 | [14] 0.984 | [15] 0.971 | [16] 1.03 | [17] 1.03 | [18] 0.999 | [19] 1.01 | [20] 0.942 | [21] 0.98 | [22] 0.971 | [24] 0.919 | [25] 1.01 | [26] 0.999 and 0.975 | [27] 0.999 | S. cerevisiae deletion strains, locus YHR079C, strain IRE1, hits give low values 0.978 | [28] 1 | [29] 0.963 | [30] 0.962 | [31] 0.985 | [32] 1.02 | [33] 0.991 | [34] 1.03 | [35] 0.975 and 0.987 | [36] 1.01 | [37] 1.01 | [38] 0.972 | [39] 0.971 | S. cerevisiae deletion strains, locus YJR066W, strain TOR1, hits give low values 0.919 | [40] 1.03 | [41] 0.987 | [42] 0.987 | [44] 0.947 | [45] 0.957 | [46] 1.02 | S. cerevisiae deletion strains, locus YLR113W, strain HOG1, hits give low values 0.995 | [47] 0.933 | [48] 0.916 | [49] 1.01 | [50] 1.07 | [51] 0.99 | [52] 0.924 | [53] 1 | [54] 0.96 | [55] 1 | [56] 1.02 | [57] 0.938 | [58] 0.987 | [59] 0.789 | [60] 0.972 | S. cerevisiae deletion strains, locus YNL183C, strain NPR1, hits give low values 0.917 | [61] 0.982 | [62] 0.988 | [63] 1.03 | [64] 1.01 | [65] 1.01 | [66] 1 | [67] 1.06 | [68] 0.816 | [69] 1.04 | [70] 1 | [71] 1 | [72] 1.02 | [73] 1.01 | [74] 0.931 | S. cerevisiae deletion strains, locus YOR231W, strain MKK1, hits give low values 0.981 | [75] 1.03 | S. cerevisiae deletion strains, locus YPL256C, strain CLN2, hits give low values 0.988 | [76] 0.996 | [77] 1 | [78] 1.01 | [79] 0.963 | [80] 0.948 | [81] 0.926
active: [23] 0.893 | [43] 0.891

COC(=O)c1c(C)cc(OC(=O)c2c(C)c(Cl)c(O)c(C=O)c2O)c(C)c1O
inactive: [1] 1 | [2] 1 | [3] 1 | [4] 0.985 | [5] 1.01 | [6] 1 | [7] 0.978 | S. cerevisiae deletion strains, locus YDL134C, strain PPH21, hits give low values 0.994 | [8] 0.963 | [9] 0.993 | [10] 0.995 | S. cerevisiae deletion strains, locus YDR150W, strain NUM1, hits give low values 0.984 | [11] 0.997 | [12] 0.99 | [13] 0.985 | [14] 0.984 | [15] 0.99 | [16] 0.989 | [17] 1 | [18] 1 | [19] 0.984 | [20] 0.993 | [21] 0.979 | [22] 0.988 | [23] 0.982 | [24] 0.971 | [25] 1 | [26] 0.993 | [27] 0.987 | [28] 0.987 | [29] 1 | [30] 0.985 | [31] 0.973 | [32] 0.906 | [33] 1 | [34] 0.983 | [35] 1.01 | [36] 0.989 | [37] 0.992 | [38] 0.983 | [39] 1 | S. cerevisiae deletion strains, locus YJR075W, strain HOC1, hits give low values 1 | S. cerevisiae deletion strains, locus YKL009W, strain mrt4, hits give low values 0.984 | [40] 0.984 | [41] 0.996 | [42] 0.996 | S. cerevisiae deletion strains, locus YKL190W, strain CNB1, hits give low values 0.992 | [43] 0.989 | [44] 1 | [45] 0.988 | [46] 0.982 | [47] 0.968 | [48] 0.972 | [49] 0.993 | [50] 0.979 | [51] 0.98 | [52] 1 | [53] 0.992 | [54] 0.981 | [55] 0.985 | [56] 0.981 | [57] 0.979 | [58] 0.971 | [59] 0.972 | [60] 0.995 | S. cerevisiae deletion strains, locus YNL128W, strain TEP1, hits give low values 0.998 | S. cerevisiae deletion strains, locus YNL153C, strain GIM3, hits give low values 0.986 | [61] 0.989 | [62] 0.997 | [63] 0.996 | [64] 0.98 | [65] 0.98 | S. cerevisiae deletion strains, locus YNL322C, strain KRE1, hits give low values 1 | [66] 0.979 | [67] 1.03 | [68] 0.881 | [69] 0.981 | [70] 0.999 | [71] 0.986 | [72] 0.993 | [73] 0.978 | [74] 0.976 | [75] 0.996 | S. cerevisiae deletion strains, locus YPL055C, strain LGE1, hits give low values 0.984 | S. cerevisiae deletion strains, locus YPL241C, strain CIN2, hits give low values 0.989 | [76] 0.975 | [77] 0.986 | [78] 0.977 | [79] 0.993 | [80] 0.975 | [81] 1.01

Reference: PubChem BioAssay AID1159580 (chemical genetic matrix, 2015)
